{"source": "PubChem BioAssay (NCI)", "note": "About 83,000 compounds went through this panel and 20% of them were active in at least one assay; those are over-represented in the sample as a whole.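 In brief: 96-well plates, 48 h treatment, single concentration, percent growth endpoint.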 Values without a mark were called inactive. Calls of active or inactive are those of the source.", "data": [{"system": "UO-31 renal", "assay": "NCI-60 one-dose screen, 48 h (100 = growth as untreated, 0 = no growth, -100 = all killed)", "conditions": "10 µM unless noted", "method": "Growth inhibition of the UO-31 human tumor cell line is measured as a screen for anti-cancer activity. Cells are grown in 96 well plates and exposed to the test compound for 48 hours. Compounds are tested at a single concentration, which is 10^-5 M for most compounds. The reported endpoint is percent growth (GI% or GIPRCNT), where numbers from 0 - 100% represent growth inhibition, and numbers from -100% - 0 represent cell death. For example, a value of 40 represents 60% growth inhibition. A value of 0 means no net growth occurred over the course of the experiment. A value of -40 indicates 40% of cells at the beginning of the experiment died by the end of the experiment. A value of -100 means all cells are dead at the end of the experiment.\nNCI-60 Human Tumor Cell Lines Screen was performed using the standard one-dose NCI protocol, which is described in more detail at https://dtp.cancer.gov/discovery_development/nci-60/default.htm.\nCompounds with GIPRCNT values below 10 were considered active. Activity score was based on GIPRCNT using the following formula: […]\nScore is 0 for GIPRCNT values of 100 or above, 50 for GIPRCNT values of 0, and 100 for GIPRCNT values of -100.", "values": [{"smiles": "N#C/C(=C\\c1ccc(Br)cc1)n1nnc2cc(Cl)c(Cl)cc21", "growth": "35.1%"}, {"smiles": "COc1ccc(-c2nnc(-c3ccc4c(c3)nc(-c3ccccc3)n4C3CCCCC3)o2)cc1", "growth": "40.7%"}, {"smiles": "Cc1ccc(S(=O)(=O)Nc2sccc2-c2nc(-c3ccccc3)no2)cc1", "growth": "70.4%"}, {"smiles": "Cn1cc(Nc2nccc(-c3ccc(N4CCCC4)c(C#N)c3)n2)cn1", "growth": "31.9%"}, {"smiles": "COc1ccc(/C=C2\\C=C(c3ccccc3)N(CCc3ccccc3)C2=O)cc1OC", "growth": "-47.5% (active)"}, {"smiles": "O=C(CC12CC3CC(CC(C3)C1)C2)NCCOCCOCCOCCNC(=O)c1cc2c(o1)C(=O)c1ccccc1C2=O", "growth": "-68.5% (active)"}, {"smiles": "O=[N+]([O-])c1ccc(-c2cc3c(Nc4ccc(Cl)c(C(F)(F)F)c4)ncnc3s2)cc1", "growth": "-3.64% (active)"}, {"smiles": "CO/C(=C1/NC(=O)C(Cc2ccc(O)c(Br)c2)N(C)C(=O)C(C)NC(=O)CCC/C=C(\\C)CCC(C)OC1=O)c1ccccc1", "note": "(stereo not given)", "growth": "-84.9% (active)"}, {"smiles": "C=C(C)[C@@H]1CC[C@@]2(C(=O)O)CC[C@]3(C)C(CCC4[C@@]5(C)CCC(OS(=O)(=O)c6ccccc6)C(C)(C)C5CC[C@]43C)C12", "note": "(stereo not given in full)", "growth": "48.5%"}, {"smiles": "C[C@@H]1CC[C@@H]2[C@@H]1[C@H](OC(=O)c1ccc3ccccc3c1)[C@]1(C3CCCCC3)C[C@@H](OC(=O)CO)[C@@]2(C)O1", "growth": "-43.6% (active)"}, {"smiles": "Nc1nc(I)c2ncn(C3OC(CO)C(O)C3O)c2n1", "note": "(stereo not given)", "growth": "96%"}, {"smiles": "CC(C)(C)OC(=O)N1Cc2cc3ccccc3nc2C1CO", "note": "(stereo not given)", "growth": "87%"}, {"smiles": "CCOc1cccnc1/C=N/NC(N)=S", "growth": "9.56% (active)"}, {"smiles": "N#Cc1c(-c2ccc(C(F)(F)F)cc2)cc(N2CC(O)C2)n2c1nc1ccccc12", "growth": "54.5%"}, {"smiles": "COc1ccc(OC)c(/C=C2\\COc3ccc(O)c(O)c3C2=O)c1", "growth": "-25.8% (active)"}, {"smiles": "COc1cccc(-c2cnco2)c1OCc1c(C)c(COc2c(OC)cccc2-c2cnco2)c(C)c(COc2c(OC)cccc2-c2cnco2)c1C", "growth": "30.8%"}, {"smiles": "O=C(Nc1ccccn1)[C@H](O)[C@@H](O)C(=O)N1CCOCC1", "growth": "104%"}, {"smiles": "Cc1cc(Cc2cc(C)cc(C(C)(C)C)c2O)c(O)c(C(C)(C)C)c1", "growth": "43%"}, {"smiles": "C[C@H]1[C@H]2C3=CC[C@@H]4[C@@]5(C)C/C(=C/c6ccncc6)C(=O)C(C)(C)[C@@H]5CC[C@@]4(C)[C@]3(C)CC[C@@]2(C(=O)N2CCN(C)CC2)CC[C@@H]1C", "growth": "62.4%"}, {"smiles": "Cc1[nH]c(-c2nc3ccccc3[nH]2)c(C)c1C(=O)N1CCc2sccc2C1", "growth": "77.9%"}, {"smiles": "CCn1c(Sc2nnc(NC(=O)CSC(=S)N3CCCCC3)s2)nc2c1c(=O)n(C)c(=O)n2C", "growth": "79.8%"}, {"smiles": "Cc1c(C)c2c(c(C)c1NC(=O)/C=C\\C(=O)O)CCC(C)(CCCC(C)CCCC(C)CCCC(C)C)O2", "note": "(stereo not given)", "growth": "37.2%"}, {"smiles": "COc1cc2cc(Oc3ccc(NC(=O)Nc4cc(C(F)(F)F)cc(C(F)(F)F)c4)cc3)c(C)nc2cc1OCCN1CCCCC1", "growth": "-98.9% (active)"}, {"smiles": "CN1CCN(c2ccc3nc(/N=C/c4ccc5sc(-c6ccc([N+](=O)[O-])cc6)nc5c4)sc3c2)CC1", "growth": "92.2%"}, {"smiles": "CCOc1cc(N)ccc1C(=O)NCCCN(CC)CC", "growth": "75.8%"}, {"smiles": "COc1cc2oc3cc(C)oc(=O)c3c2cc1OC", "growth": "82.7%"}, {"smiles": "Cc1nc(Nc2ccc(NC(=S)Nc3ccccc3)cc2)nc2nc(Nc3ccc(S(=O)(=O)O)cc3)[nH]c(=O)c12", "growth": "78.9%"}, {"smiles": "C=C(C)[C@@H]1CC[C@]2(CNCCO)CC[C@]3(C)[C@H](CC[C@@H]4[C@@]5(C)CCC(N)[C@@](C)(CO)[C@@H]5CC[C@]43C)[C@@H]12", "note": "(stereo not given in full)", "growth": "66.1%"}, {"smiles": "Cc1csc(NC(=O)c2sc3nc(-c4cccs4)ccc3c2N)n1", "growth": "88%"}, {"smiles": "NC(N)=N/N=C(/c1ccccc1)c1ccc(N)cc1", "growth": "95%"}, {"smiles": "Nc1ccn(C2OC(F)(CO)C(O)C2F)c(=O)n1", "note": "(stereo not given)", "growth": "10.7%"}, {"smiles": "CC(c1ccc(-n2cccn2)cc1)c1cnc(N2CCc3ccc(C(N)=O)cc3C2)s1", "note": "(stereo not given)", "growth": "51.8%"}, {"smiles": "O=[N+]([O-])c1ccc(-c2cc3c(Nc4ccc(OCc5cccc(Cl)c5)c(Cl)c4)ncnc3s2)cc1", "growth": "59.9%"}, {"smiles": "Cc1ccc(NSc2ccccc2[N+](=O)[O-])cc1", "growth": "33.1%"}, {"smiles": "O=C1CC(c2ccc3c(c2)OCO3)Nc2cc3c(cc21)OCO3", "note": "(stereo not given)", "growth": "52.6%"}, {"smiles": "COc1ccc(-c2cncnc2N)cc1OC", "growth": "101%"}, {"smiles": "CS(=O)(=O)c1ccc(-c2[nH]c3ccc(F)cc3c2/C=N/O)cc1", "growth": "82.5%"}, {"smiles": "CCC(=O)OC1=C(C)SC2=NC(c3ccc(Cl)c(Cl)c3)=CC(c3cc(OC)c(OC)c(OC)c3)N21", "note": "(stereo not given)", "growth": "82.1%"}, {"smiles": "C#CC[C@H](N)C(=O)O", "growth": "86.1% [20 µM]"}, {"smiles": "Cc1cc(-c2ccccc2)cc(SC#N)[n+]1[O-]", "growth": "40.4%"}]}]}
